Reference: a collection of fitness landscapes (doi:10.1016/j.celrep.2020.107928)
The full ranking holds about 81,000 sequences; the median of “one-hybrid fitness for binding NBS DNA” is about -0.1, and the highest 2% start at about 0.36. This excerpt belongs to a sample that is enriched for the highest values.

B1: Caulobacter ParB omega fusion; a variant is named by its letters at X, in order, B8GW30 (parent)
chain: MESVVVGEPGMSEGRRGLGRGLSALLGEVDAAPAQAPGEQLGGSREAPIEILQRNPDQPRRTFREEDLEDLSNSIREKGVLQPILVRPSPDTAGEYQIVAGERAWRAAQRAGLKTVPIMVRELDDLAVLEIGIIENVQRADLNVLEEALSYKVLMEKFERTQENIAQTIGKSXSHVANXMRLLXLPDEVQSYLVSGELTAXHARAIAAAADPVALAKQIIEGGLSVRETEALARKAPNLSAGKSKGGRPPRVKDTDTQALESDLSSVLGLDVSIDHRGSTGTLTITYATLEQLDDLCNRLTRGI

Variants of: B1
Experiment: one-hybrid fitness for binding NBS DNA (the Noc-binding site; scaled: cognate 1, non-cognate 0); higher = stronger binding
Settings: with NBS DNA site
Outline: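 Values were rescaled so that cognate is 1 and non-cognate is 0. Each is a fitness, the log change in a variant's read ratio to wild type from Illumina reads of plasmids before and after selection, with three replicate libraries pooled and variants under 10 reads dropped. Selection of the Caulobacter ParB libraries, four specificity codons randomised, used E. coli USO with a HIS3 reporter, site 19 bp from the promoter, on M9-minus-histidine with 0.1 mM IPTG and 5 mM 3-AT for 48 hours at 37°C.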

PTAP and DHKN cannot be ordered by “one-hybrid fitness for binding NBS DNA” value: ≤ 0.2 for the first, ≤ 0.2 for the second.

EVMR and TDVL cannot be ordered by “one-hybrid fitness for binding NBS DNA” value: ≤ 0.2 for the first, ≤ 0.2 for the second.

SRRL and GLRT cannot be ordered by “one-hybrid fitness for binding NBS DNA” value: ≤ 0.2 for the first, ≤ 0.2 for the second.

Compared with RKHQ, RKHR is higher in “one-hybrid fitness for binding NBS DNA” value: ≤ 0.2 for the first, 0.648 for the second.

RKHF and RKNP cannot be ordered by “one-hybrid fitness for binding NBS DNA” value: ≤ 0.2 for the first, ≤ 0.2 for the second.

First: RKYR
Second: RKYF
The “one-hybrid fitness for binding NBS DNA” value of the first is higher: 0.573 for the first, ≤ 0.2 for the second.

First: RKDR
Second: RKYN
The “one-hybrid fitness for binding NBS DNA” value of the first is higher: 0.443 for the first, ≤ 0.2 for the second.

First: RKNR
Second: RKNC
The “one-hybrid fitness for binding NBS DNA” value of the first is higher: 0.639 for the first, 0.281 for the second.

GTKM and DLTE cannot be ordered by “one-hybrid fitness for binding NBS DNA” value: ≤ 0.2 for the first, ≤ 0.2 for the second.

LAPI and SAAD cannot be ordered by “one-hybrid fitness for binding NBS DNA” value: ≤ 0.2 for the first, ≤ 0.2 for the second.

NGLS and NRSI cannot be ordered by “one-hybrid fitness for binding NBS DNA” value: ≤ 0.2 for the first, ≤ 0.2 for the second.

RRTL and LHEN cannot be ordered by “one-hybrid fitness for binding NBS DNA” value: ≤ 0.2 for the first, ≤ 0.2 for the second.

HLQP and MMSM cannot be ordered by “one-hybrid fitness for binding NBS DNA” value: ≤ 0.2 for the first, ≤ 0.2 for the second.

LRWK and RKGP cannot be ordered by “one-hybrid fitness for binding NBS DNA” value: ≤ 0.2 for the first, ≤ 0.2 for the second.

Going from RKQQ to RKGR, the “one-hybrid fitness for binding NBS DNA” value rises from ≤ 0.2 to 0.606.

RKWH and RKQM cannot be ordered by “one-hybrid fitness for binding NBS DNA” value: ≤ 0.2 for the first, ≤ 0.2 for the second.

Going from RKWP to RKSH, the “one-hybrid fitness for binding NBS DNA” value rises from ≤ 0.2 to 0.211.

Compared with RKSD, RKSR is higher in “one-hybrid fitness for binding NBS DNA” value: ≤ 0.2 for the first, 0.581 for the second.

First: RKQR
Second: RKGH
The “one-hybrid fitness for binding NBS DNA” value of the first is higher: 0.573 for the first, 0.301 for the second.

First: RKWR
Second: MTIG
The “one-hybrid fitness for binding NBS DNA” value of the first is higher: 0.49 for the first, ≤ 0.2 for the second.

VDYG and AHFR cannot be ordered by “one-hybrid fitness for binding NBS DNA” value: ≤ 0.2 for the first, ≤ 0.2 for the second.

QHIC and TCFS cannot be ordered by “one-hybrid fitness for binding NBS DNA” value: ≤ 0.2 for the first, ≤ 0.2 for the second.

VSQV and PITE cannot be ordered by “one-hybrid fitness for binding NBS DNA” value: ≤ 0.2 for the first, ≤ 0.2 for the second.

GSCV and NCKS cannot be ordered by “one-hybrid fitness for binding NBS DNA” value: ≤ 0.2 for the first, ≤ 0.2 for the second.

YSQQ and MHKT cannot be ordered by “one-hybrid fitness for binding NBS DNA” value: ≤ 0.2 for the first, ≤ 0.2 for the second.

PLRH and SRLF cannot be ordered by “one-hybrid fitness for binding NBS DNA” value: ≤ 0.2 for the first, ≤ 0.2 for the second.

IRKG and HKFT cannot be ordered by “one-hybrid fitness for binding NBS DNA” value: ≤ 0.2 for the first, ≤ 0.2 for the second.

Compared with RKRM, RKRR is higher in “one-hybrid fitness for binding NBS DNA” value: 0.258 for the first, 0.736 for the second.

Going from RKRK to PTAM, the “one-hybrid fitness for binding NBS DNA” value falls from 0.222 to ≤ 0.2.
